Experimental data as given in the supplement of paper PMC11732987, “Enantioselective OTUD7B fragment discovery through chemoproteomics screening and high-throughput optimisation” (Communications Chemistry, 2025).

Key:
Assay in all cases: log2 ratio of Biotin-Ahx-Ub-VS probe labelling (fragment/DMSO); higher = less target engagement (more negative = stronger competition), active = hit call of the paper (q ≤ 0.05, log2 ratio ≤ -1)
Conditions in all cases: compound concentration: 200 uM; treatment time: 3 h
USP42 = target: T1, USP42 (UniProt Q9H9J4)
T1 sequence (whole entry): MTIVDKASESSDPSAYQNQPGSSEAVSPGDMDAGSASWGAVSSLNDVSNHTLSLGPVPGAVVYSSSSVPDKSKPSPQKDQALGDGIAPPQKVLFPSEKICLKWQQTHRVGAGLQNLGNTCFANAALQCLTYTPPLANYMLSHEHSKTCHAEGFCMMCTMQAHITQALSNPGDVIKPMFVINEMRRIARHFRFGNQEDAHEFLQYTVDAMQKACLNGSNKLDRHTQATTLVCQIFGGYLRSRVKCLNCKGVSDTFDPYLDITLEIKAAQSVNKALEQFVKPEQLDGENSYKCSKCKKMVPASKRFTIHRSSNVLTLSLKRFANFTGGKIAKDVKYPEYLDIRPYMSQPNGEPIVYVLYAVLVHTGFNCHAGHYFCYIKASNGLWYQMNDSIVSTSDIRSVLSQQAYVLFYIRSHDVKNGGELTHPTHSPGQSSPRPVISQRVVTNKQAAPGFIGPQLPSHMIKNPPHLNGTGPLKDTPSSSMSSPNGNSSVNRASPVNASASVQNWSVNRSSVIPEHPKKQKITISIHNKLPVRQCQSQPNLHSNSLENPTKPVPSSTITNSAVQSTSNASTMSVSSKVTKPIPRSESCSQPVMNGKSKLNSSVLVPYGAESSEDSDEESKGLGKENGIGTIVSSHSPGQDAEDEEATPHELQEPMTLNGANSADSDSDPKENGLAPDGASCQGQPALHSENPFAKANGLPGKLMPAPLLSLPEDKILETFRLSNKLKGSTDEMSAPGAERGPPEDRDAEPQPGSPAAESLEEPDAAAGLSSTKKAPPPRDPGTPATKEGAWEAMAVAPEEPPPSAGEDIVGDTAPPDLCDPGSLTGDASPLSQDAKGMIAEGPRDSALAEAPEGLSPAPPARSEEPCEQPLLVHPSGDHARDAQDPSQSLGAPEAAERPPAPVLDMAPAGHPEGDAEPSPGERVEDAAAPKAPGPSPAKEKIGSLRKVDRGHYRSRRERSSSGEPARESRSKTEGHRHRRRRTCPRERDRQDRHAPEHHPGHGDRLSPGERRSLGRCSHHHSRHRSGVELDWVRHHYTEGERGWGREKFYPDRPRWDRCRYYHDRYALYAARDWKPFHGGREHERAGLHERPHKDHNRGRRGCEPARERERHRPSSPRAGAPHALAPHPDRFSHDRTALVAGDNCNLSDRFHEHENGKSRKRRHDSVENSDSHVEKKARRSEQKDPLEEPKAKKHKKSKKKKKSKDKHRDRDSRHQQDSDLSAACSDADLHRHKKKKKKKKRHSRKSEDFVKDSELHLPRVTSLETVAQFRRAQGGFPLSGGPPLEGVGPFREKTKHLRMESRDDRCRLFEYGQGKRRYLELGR
Procedure, shortened: (§1)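 In triplicate, 495 µg of HEK293T lysate per sample was incubated with fragment at 200 µM or vehicle for 3 h. Biotin-Ahx-Ub-VS was then added to 0.5 µM final for 1 h, and labelled DUBs were captured with NeutrAvidin, digested with LysC and trypsin, and measured by diaPASEF LC-MS/MS. Data are average log2 fragment/vehicle ratios by unpaired t-test from global-median-normalised Spectronaut label-free quantities, restricted to proteins with ≥2 unique peptides.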

USP46 = USP46 (UniProt P62068)
Chain of USP46 (P62068 whole entry): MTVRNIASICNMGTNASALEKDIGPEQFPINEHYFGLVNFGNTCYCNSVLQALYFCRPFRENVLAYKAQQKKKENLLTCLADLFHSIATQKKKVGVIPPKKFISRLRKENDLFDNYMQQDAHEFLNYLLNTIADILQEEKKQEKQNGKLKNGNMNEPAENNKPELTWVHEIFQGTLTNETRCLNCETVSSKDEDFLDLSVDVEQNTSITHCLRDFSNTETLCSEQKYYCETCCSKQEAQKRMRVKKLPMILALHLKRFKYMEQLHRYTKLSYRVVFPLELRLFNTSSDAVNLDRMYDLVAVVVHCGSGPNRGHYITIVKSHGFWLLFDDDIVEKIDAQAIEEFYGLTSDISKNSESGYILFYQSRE
Procedure, shortened: as §1

USP47 = target: T2, USP47 (UniProt Q96K76)
T2 sequence (whole entry): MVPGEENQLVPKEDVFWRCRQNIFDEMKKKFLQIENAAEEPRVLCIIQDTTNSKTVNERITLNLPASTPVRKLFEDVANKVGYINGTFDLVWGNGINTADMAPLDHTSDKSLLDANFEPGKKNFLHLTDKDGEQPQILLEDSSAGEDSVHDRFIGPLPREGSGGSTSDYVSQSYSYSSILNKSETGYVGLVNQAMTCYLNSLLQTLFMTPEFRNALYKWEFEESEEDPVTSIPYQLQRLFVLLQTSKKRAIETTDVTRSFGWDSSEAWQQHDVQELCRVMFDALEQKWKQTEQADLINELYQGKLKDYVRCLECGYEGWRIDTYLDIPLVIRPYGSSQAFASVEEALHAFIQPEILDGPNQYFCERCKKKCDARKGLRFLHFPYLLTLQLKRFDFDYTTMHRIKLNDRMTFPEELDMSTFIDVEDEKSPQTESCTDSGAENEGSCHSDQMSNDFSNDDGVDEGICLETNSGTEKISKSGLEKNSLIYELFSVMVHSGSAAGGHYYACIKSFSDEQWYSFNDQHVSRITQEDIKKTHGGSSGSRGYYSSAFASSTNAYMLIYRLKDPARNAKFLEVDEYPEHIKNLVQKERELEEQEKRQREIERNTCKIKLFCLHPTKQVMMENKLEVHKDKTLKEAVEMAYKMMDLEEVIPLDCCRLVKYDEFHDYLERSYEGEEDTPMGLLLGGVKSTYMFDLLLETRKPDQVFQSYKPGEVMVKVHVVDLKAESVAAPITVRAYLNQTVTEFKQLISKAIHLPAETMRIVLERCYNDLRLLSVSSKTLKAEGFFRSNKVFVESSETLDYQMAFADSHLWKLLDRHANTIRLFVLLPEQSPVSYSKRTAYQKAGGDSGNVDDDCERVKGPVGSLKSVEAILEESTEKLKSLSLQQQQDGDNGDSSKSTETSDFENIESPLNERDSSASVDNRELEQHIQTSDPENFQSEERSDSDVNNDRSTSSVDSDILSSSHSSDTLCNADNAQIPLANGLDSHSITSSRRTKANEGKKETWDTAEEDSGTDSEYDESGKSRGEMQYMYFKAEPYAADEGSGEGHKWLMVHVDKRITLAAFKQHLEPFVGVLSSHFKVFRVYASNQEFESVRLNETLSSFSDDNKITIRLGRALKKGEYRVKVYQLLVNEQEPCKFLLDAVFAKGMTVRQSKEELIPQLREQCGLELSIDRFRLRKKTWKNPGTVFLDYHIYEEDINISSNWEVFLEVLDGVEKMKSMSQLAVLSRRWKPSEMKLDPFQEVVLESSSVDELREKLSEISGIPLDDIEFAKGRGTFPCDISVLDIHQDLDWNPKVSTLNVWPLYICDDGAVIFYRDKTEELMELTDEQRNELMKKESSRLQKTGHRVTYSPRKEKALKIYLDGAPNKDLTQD
Procedure, shortened: as §1

USP48 = target: T3, USP48 (UniProt Q86UV5)
T3 sequence (whole entry): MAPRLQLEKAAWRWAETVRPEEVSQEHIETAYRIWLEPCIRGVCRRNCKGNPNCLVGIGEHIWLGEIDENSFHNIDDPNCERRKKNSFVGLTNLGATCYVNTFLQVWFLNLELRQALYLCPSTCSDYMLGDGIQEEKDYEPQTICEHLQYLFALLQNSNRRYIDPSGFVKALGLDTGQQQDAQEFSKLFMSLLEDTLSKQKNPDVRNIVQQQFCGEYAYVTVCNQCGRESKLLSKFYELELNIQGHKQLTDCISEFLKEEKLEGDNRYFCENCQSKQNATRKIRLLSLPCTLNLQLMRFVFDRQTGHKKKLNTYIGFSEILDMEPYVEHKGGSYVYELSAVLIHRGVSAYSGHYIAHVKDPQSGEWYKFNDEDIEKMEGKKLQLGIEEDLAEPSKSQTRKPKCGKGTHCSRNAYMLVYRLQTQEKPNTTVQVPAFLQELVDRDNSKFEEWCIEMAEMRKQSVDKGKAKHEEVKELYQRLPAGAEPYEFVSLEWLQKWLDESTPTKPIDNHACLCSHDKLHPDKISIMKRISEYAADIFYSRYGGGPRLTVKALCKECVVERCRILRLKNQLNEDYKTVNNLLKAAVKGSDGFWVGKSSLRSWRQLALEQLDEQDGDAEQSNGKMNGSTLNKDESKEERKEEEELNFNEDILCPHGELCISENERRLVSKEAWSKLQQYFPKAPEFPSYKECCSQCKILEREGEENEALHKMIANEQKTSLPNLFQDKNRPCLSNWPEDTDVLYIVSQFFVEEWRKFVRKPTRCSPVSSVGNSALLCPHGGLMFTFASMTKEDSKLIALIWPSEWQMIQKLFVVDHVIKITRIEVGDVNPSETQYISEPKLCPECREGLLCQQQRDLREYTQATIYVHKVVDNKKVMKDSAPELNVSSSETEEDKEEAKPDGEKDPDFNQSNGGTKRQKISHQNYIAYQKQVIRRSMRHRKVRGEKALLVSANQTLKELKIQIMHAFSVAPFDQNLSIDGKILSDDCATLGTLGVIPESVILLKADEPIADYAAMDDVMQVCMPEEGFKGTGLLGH
Procedure, shortened: as §1

USP5 = target: T4, USP5 (UniProt P45974)
T4 sequence (whole entry): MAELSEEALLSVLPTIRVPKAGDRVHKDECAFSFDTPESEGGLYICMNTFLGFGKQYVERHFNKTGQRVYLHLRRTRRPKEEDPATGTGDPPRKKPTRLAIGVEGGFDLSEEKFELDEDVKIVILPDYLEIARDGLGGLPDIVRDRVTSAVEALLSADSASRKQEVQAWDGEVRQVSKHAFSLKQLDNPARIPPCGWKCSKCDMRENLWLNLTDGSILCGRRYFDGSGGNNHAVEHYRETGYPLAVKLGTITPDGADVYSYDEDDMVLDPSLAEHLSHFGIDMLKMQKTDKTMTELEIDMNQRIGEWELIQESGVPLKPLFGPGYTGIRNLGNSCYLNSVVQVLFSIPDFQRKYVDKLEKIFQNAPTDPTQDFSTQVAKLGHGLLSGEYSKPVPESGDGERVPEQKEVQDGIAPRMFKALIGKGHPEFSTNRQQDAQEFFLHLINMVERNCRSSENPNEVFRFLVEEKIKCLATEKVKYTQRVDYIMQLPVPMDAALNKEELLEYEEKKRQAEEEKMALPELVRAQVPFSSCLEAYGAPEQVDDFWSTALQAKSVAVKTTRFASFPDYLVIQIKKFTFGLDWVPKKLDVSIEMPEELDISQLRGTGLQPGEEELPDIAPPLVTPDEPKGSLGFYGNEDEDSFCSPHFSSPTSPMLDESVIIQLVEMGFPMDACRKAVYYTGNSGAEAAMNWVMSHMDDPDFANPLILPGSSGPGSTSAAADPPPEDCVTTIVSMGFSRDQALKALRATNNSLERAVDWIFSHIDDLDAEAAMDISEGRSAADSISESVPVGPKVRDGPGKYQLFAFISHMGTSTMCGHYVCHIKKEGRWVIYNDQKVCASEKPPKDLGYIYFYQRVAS
Procedure, shortened: as §1

USP54 = USP54 (UniProt Q70EL1)
Chain of USP54 (Q70EL1 whole entry): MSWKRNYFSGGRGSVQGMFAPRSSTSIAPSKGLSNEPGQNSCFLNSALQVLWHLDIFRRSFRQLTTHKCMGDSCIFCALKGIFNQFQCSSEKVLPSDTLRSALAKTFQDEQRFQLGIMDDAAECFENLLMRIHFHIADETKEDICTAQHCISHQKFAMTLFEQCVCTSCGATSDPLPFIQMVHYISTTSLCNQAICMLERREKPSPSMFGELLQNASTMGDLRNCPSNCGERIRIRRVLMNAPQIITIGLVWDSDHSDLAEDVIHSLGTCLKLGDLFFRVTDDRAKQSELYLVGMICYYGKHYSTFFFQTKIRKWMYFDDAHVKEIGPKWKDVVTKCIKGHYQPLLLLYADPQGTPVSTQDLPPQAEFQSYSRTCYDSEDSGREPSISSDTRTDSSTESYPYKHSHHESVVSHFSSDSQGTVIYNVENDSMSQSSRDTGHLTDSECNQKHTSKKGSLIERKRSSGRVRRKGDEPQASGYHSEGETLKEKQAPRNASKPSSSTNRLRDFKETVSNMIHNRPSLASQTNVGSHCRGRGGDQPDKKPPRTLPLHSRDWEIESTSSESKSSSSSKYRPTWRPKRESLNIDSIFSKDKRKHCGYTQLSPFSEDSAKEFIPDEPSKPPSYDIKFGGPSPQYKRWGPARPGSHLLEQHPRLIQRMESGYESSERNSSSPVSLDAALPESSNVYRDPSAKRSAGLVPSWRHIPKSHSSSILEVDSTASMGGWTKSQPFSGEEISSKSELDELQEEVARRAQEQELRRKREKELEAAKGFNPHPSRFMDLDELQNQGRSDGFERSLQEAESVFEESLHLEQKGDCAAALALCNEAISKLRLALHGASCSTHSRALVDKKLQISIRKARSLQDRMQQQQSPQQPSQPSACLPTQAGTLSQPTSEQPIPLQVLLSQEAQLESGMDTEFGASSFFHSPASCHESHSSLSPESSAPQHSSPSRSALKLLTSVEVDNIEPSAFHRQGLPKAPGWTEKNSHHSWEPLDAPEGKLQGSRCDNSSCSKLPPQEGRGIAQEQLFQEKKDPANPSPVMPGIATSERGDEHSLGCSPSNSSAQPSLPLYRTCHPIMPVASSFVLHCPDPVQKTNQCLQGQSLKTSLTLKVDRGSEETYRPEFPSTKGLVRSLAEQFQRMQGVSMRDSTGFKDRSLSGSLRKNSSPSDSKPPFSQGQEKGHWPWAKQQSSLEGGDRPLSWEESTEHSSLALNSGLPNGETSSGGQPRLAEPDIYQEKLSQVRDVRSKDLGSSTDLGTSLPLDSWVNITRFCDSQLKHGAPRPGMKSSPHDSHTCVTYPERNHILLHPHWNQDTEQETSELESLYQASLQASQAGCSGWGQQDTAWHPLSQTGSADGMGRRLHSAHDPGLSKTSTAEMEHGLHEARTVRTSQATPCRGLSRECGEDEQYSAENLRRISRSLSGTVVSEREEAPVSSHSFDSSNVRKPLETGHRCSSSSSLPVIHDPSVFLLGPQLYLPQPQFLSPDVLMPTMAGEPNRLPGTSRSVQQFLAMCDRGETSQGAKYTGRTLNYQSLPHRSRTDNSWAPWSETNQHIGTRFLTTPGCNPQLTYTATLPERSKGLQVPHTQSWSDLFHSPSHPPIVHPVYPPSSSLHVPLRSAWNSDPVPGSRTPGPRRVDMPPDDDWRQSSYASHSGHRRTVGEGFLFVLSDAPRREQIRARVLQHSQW
Procedure, shortened: as §1

USP7 = USP7 (UniProt Q93009)
Procedure, shortened: as §1

USP8 = target: T5, USP8 (UniProt P40818)
T5 sequence (whole entry): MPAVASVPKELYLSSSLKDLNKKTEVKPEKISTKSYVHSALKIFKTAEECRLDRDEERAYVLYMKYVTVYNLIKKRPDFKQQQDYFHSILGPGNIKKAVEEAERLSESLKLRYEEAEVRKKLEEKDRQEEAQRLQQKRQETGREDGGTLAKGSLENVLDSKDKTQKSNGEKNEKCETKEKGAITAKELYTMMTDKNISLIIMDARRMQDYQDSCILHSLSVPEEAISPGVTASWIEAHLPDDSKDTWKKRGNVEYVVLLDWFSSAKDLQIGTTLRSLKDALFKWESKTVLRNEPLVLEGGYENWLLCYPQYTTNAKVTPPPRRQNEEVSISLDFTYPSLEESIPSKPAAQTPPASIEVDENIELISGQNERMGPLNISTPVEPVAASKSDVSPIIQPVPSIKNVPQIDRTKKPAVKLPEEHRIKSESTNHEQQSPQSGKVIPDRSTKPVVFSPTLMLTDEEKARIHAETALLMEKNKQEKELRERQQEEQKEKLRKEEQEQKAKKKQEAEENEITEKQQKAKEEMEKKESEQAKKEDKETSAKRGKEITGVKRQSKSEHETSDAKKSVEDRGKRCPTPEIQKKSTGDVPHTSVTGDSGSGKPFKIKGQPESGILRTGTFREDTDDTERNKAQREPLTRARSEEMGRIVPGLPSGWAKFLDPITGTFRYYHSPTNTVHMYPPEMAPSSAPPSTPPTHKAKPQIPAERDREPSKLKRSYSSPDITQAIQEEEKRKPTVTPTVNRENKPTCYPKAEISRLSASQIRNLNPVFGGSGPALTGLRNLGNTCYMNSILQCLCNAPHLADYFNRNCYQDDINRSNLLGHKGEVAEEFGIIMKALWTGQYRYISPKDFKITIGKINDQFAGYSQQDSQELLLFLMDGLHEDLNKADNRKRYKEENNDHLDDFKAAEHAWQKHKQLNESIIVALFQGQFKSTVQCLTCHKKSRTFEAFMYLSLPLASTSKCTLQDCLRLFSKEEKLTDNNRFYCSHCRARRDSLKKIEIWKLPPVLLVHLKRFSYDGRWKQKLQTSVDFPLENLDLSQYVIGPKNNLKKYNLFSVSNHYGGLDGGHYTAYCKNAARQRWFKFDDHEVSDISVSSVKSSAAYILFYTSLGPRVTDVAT
Procedure, shortened: as §1

USP9X = USP9X (UniProt Q93008)
Chain of USP9X (Q93008 whole entry): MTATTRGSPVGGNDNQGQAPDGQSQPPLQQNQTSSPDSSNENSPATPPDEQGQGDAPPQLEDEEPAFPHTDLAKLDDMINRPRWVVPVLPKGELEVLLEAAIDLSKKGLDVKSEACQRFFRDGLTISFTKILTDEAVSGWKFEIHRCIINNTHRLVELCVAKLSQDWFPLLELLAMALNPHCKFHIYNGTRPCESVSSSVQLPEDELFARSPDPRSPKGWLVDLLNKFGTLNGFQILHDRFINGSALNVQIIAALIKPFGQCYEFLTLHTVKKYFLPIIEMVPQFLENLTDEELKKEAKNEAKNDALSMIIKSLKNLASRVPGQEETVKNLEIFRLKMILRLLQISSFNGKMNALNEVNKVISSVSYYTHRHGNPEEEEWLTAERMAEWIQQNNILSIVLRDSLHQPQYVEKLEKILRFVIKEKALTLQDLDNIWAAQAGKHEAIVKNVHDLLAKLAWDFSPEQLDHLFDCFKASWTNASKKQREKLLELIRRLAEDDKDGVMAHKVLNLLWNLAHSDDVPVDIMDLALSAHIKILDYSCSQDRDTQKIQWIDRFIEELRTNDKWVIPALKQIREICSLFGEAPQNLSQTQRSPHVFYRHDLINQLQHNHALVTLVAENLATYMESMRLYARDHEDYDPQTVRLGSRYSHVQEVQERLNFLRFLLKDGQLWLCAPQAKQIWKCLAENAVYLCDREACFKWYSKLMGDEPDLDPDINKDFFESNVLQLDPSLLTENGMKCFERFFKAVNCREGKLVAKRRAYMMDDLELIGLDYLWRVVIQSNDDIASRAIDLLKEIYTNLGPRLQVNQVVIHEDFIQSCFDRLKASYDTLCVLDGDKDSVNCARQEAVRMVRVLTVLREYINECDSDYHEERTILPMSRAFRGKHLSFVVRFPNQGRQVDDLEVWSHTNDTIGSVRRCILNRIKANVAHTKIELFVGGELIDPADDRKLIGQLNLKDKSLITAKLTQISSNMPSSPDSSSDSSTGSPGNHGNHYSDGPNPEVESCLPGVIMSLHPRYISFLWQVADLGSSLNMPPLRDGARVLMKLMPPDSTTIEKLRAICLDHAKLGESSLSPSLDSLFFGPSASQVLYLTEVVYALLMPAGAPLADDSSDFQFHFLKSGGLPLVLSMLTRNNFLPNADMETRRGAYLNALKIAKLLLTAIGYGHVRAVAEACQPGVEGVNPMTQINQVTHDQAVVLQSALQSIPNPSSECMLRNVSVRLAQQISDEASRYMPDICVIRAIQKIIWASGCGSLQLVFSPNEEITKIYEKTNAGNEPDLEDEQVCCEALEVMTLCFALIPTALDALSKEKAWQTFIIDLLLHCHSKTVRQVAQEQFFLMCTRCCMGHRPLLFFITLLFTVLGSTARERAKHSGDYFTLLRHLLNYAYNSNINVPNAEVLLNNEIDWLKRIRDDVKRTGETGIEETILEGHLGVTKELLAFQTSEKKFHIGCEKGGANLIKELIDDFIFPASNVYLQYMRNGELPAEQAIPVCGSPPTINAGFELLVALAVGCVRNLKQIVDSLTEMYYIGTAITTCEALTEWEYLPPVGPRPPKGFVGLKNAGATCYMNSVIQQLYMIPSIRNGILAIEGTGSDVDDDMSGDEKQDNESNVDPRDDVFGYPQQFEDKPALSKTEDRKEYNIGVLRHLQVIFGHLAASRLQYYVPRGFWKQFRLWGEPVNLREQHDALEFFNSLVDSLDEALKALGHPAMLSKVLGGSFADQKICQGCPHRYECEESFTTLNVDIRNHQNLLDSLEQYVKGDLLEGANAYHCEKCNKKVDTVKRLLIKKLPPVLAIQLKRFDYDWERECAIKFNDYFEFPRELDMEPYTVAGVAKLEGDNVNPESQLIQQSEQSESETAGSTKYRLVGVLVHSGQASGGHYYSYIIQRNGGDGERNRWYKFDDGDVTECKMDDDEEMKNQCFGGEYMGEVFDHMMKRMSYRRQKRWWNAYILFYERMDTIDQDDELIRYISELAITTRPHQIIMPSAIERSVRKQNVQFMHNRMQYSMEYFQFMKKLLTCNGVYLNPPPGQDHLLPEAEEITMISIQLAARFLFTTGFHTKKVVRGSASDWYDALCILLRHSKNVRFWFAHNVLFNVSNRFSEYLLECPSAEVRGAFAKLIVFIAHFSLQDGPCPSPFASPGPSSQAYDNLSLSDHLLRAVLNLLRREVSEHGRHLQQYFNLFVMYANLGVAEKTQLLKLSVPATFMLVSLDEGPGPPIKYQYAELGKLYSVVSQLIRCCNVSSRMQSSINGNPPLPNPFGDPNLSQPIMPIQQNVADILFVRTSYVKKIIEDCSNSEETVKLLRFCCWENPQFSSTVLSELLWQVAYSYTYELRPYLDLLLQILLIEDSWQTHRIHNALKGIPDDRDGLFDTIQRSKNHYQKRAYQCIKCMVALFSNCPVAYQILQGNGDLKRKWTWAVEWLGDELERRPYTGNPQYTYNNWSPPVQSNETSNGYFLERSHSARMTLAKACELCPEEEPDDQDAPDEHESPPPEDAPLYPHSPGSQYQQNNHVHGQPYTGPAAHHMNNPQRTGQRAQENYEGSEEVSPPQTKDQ
Procedure, shortened: as §1

UniProt O00487 = target: UniProt O00487
Chain of UniProt O00487 (O00487 whole entry): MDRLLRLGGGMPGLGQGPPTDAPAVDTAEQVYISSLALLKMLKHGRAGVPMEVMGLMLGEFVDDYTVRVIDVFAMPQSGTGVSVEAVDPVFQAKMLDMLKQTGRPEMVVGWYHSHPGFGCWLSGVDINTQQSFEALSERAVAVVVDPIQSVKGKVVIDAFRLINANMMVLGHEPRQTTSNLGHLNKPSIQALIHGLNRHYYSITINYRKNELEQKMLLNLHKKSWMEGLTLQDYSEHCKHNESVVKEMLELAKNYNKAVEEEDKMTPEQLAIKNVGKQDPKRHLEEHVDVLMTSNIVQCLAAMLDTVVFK
Procedure, shortened: as §1

Measured: log2 ratio of Biotin-Ahx-Ub-VS probe labelling

O=C(CCl)N1CCOC(CCc2ccccc2)C1 (stereo not given)
inactive: USP42 0.335 | USP46 -0.509 | USP47 -1.03 | USP48 -0.472 | USP5 -0.132 | USP54 0.433 | USP7 -0.763 | USP8 -0.555 | USP9X -0.43 | UniProt O00487 -0.235
